Assay results published in PubChem BioAssay (NCI).
Compounds without any hit were thinned out: in the full panel of roughly 83,000, 20% have a hit.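 The endpoint reported here, percent growth, reads 100 for growth as untreated, 0 for no net growth and -100 for all cells dead.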 Unmarked numbers belong to inactive results. The source made the active and inactive calls. The calls were made as follows: active = growth percent below 10; inactive = the rest.

These compounds were tested on HL-60(TB) leukemia (assay: NCI-60 one-dose screen, 48 h (100 = growth as untreated, 0 = no growth, -100 = all killed)). Conditions: 10 µM unless noted.

Row | Compound | growth
1 | COc1ccc2c(O)c(/C=C3\N=Nc4nc(C)ccc43)oc2c1CC1CCNCC1 | 94.3%
2 | c1ccc2cc(C[n+]3ccn(CCCCCCCCCCCCn4cc[n+](Cc5ccc6ccccc6c5)c4)c3)ccc2c1 | -69.5% (active)
3 | Cc1nc2c(c(-c3ccccc3)n1)Cc1c(ccc3ccccc13)O2 | 103%
4 | CC1(C)CN(c2cnc(C(=O)Nc3cc(F)cc4cccnc34)cn2)CCN1 | 11.7%
5 | CCCN1C(=O)/C(=c2\sc3n(c2=O)NC2C(N=3)N(CC)C(=O)N2CC)c2ccccc21 (stereo not given) | -18.4% (active)
6 | CN(CCCNC(=O)Cc1ccc2ccc3cccc4ccc1c2c34)CCCNc1cc(-c2ccc3ccccc3c2)nc2ccccc12 | -60.1% (active)
7 | CCNC(=O)C1CCCN1C(=O)C(CCCN=C(N)N)NC(=O)C(CC(C)C)NC(=O)C(CC(C)C)NC(=O)C(Cc1ccc(O)cc1)NC(=O)C(CO)NC(=O)C(Cc1c[nH]c2ccccc12)NC(=O)C(Cc1cnc[nH]1)NC(=O)C1CCC(=O)N1 (stereo not given) | 113%
8 | N#Cc1ccc(O)c(C2=NCC(Cc3ccccc3)O2)c1 (stereo not given) | 44%
9 | N#Cc1c(-c2ccccn2)[nH]c(=S)[nH]c1=O | 94.9%
10 | Cc1cn(-c2cccc(NC(=O)c3ccc(C)c(Nc4nccc(-c5cccnc5)n4)c3)c2)cn1 | 10.4%
11 | NC[C@H](O)c1ccc(O)c(O)c1 | 98.8%
12 | Clc1nc(-c2ccccn2)nc2sc3c(c12)CCCCCC3 | 96%
13 | CSc1nc(S(C)(=O)=O)nc2[nH]c(=O)[nH]c12 | 108%
14 | CCCSc1ccc2nc(NC(=O)OC)[nH]c2c1 | 7.7% (active)
15 | O=C(CN1N=C(c2ccc(F)cc2)CCC1=O)Nc1nc2ccccc2s1 | 8.9% (active)
16 | COc1ccc(C2CC(=O)c3c(O)cc(OC4OC(COC5OC(C)C(O)C(O)C5O)C(O)C(O)C4O)cc3O2)cc1O (stereo not given) | 131%
17 | COc1ccc(S(=O)(=O)NC2c3ccccc3CC2O)cc1OC (stereo not given) | 103%
18 | CC(C)(C)c1ccc(S(=O)(=O)O)s1 | 82.5%
19 | O=[N+]([O-])c1c(S(=O)(=O)O)cc2cc(S(=O)(=O)O)ccc2c1[N+](=O)[O-] | 108%
20 | Nc1nc(Cl)nc2c1ncn2C1O[C@H](CO)[C@@H](O)[C@@H]1F (stereo not given in full) | -34.8% (active)

Row | Compound | growth
21 | C=C(CNCCc1ccc(O)cc1)[C@@H]1CC[C@]2(CO)CC[C@]3(C)[C@H](CC[C@@H]4[C@@]5(C)CCC(N)C(C)(C)[C@@H]5CC[C@]43C)[C@@H]12 (stereo not given in full) | -47% (active)
22 | Cc1ccc(S(=O)(=O)N2CCC(=O)c3ccccc32)cc1 | 60.3%
23 | COc1ccccc1/C=C/C(=O)c1ccccc1 | 51.8%
24 | C1=NCCc2ccccc21 | 116%
25 | Nc1ccccc1SC1CC(=O)N(c2ccc(Cl)c(Cl)c2)C1=O (stereo not given) | 139%
26 | NCCNc1nc2ccccc2c2c(=O)c3cc(F)ccc3sc12 | 62.8%
27 | COc1ccc(/C=C/C(C)=N/OCC(=O)O)cc1 | 89.1%
28 | CN1CCN(CC#CCOC(=O)CNC(=O)[C@]23CCC(C)(C)C[C@H]2C2=CC[C@@H]4[C@@]5(C)CC[C@H](O)C(C)(C)[C@@H]5CC[C@@]4(C)[C@]2(C)CC3)CC1 | 49.7%
29 | Cc1[nH]n(-c2ccccc2)c2nc3nncc3c(-c3ccc(Cl)cc3)c12 | 110%
30 | CN1NC(c2ccccc2)NN(C)C1=O | 105%
31 | Cc1nn(-c2cc(NC3CCC(O)CC3)c3c(=O)[nH]c(CCC(F)(F)F)cc3c2)c2c1C(=O)CC(C)(C)C2 (stereo not given) | 28%
32 | Cc1cnc2nc(-c3ccc(N(C)C)cc3)cn2c1 | 90.7%
33 | Cc1ccc(-[n+]2c3cc(N)c(C)cc3nc3cc(C)c(Nc4ccccc4)cc32)cc1 | -20.6% (active)
34 | O=C(/C=C/C12c3ccccc3C(c3ccccc31)C1C(=O)NC(=O)C12)c1ccccn1 (stereo not given) | -11.5% (active)
35 | COc1cc(/C=C2\CCCC3=C2NC(C)=NC3c2cc(OC)c(OC)c(OC)c2)cc(OC)c1OC (stereo not given) | -4.1% (active)
36 | CC1CC(O)CC(C)(C)C1 (stereo not given) | 80.8%
37 | C=CCN1C=CC(=O)[C@H](O[Si](C)(C)C(C)(C)C)[C@@H]1/C=C/c1ccccc1 | -33.3% [100 µM] (active)
38 | COc1cccc(-c2cn3nc(-c4cn(C)c5ccccc45)sc3n2)c1 | 104%
39 | O=C(Nc1cccnc1)c1ccc2ccc3ccc(C(=O)Nc4cccnc4)nc3c2n1 | 37.1%
40 | COc1ccc(C(=O)CSc2nc(-c3cc(OC)ccc3OC)cc(-c3ccc(OC)cc3)c2C#N)cc1 | 98.3%
